Structures are written as SMILES. Records with an inconclusive call do not appear. The source made the active and inactive calls. Unless noted, calls follow the shape of the dose curve; as a rule, active = well fitted curve in the direction sought with a large enough effect; inconclusive = small, poorly fitted or top-dose-only effect, or another doubt; inactive = no such curve, though single readings can be large; an effect the other way counts as inactive or inconclusive. Where only a bound is given, the exact number is not on record here.

Experiment [1] addresses Lysosomal acid glucosylceramidase (Homo sapiens) (UniProt P04062). Put plainly: Glucocerebrosidase-p2 (AID 348; in the data active = potency below about 10 µM; also: potency is read from the fitted curve at half-maximal effect). Particulars: purified GBA, blue fluorogenic substrate, 40 min. The method, boiled down: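 Compounds titrated from 0.6 nM upwards against 0.2 nM enzyme in pH 5.9 citric acid/KH2PO4, taurocholate, tween-20; blue fluorogenic substrate 80 uM, 40 min room temperature, stopped and read Ex 365/Em 440 for AC50.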

Experiment [2] can be described thus: AP1 Signaling Pathway (AID 357; active = well fitted curve in either direction with a large enough effect, not every such curve was filed as active;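 also: ME-180 reporter cells stimulated with EGF at its EC50 level; % is scaled to controls: 0 for no effect and ±100 for the full control effect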). To be noted: ME-180 AP-1-bla reporter, EGF-induced, beta-lactamase ratio, 5 h; at 7.69 µM (top of the series) unless noted. Put shortly:
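Cells are seeded overnight, exposed to compound titrations and an EC50 level of EGF for 5 hours at 37 °C, then loaded with CCF4 dye for 2.5 hours. Beta-lactamase activity under the AP-1 element is read as a blue/green ratio.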

Experiment [3] addresses Cytochrome P450 1A2 (Homo sapiens) (UniProt P05177). Kind of experiment: p450-cyp1a2 (AID 410; calls by dose curve; also: potency is read from the fitted curve at half-maximal effect). To be noted: recombinant CYP1A2, luciferin-ME demethylation, luminescence; series mostly up to 57 µM. The method, boiled down:
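Human CYP1A2 (20nM) demethylated Luciferin-ME at its Km (100uM) in 100mM KPO4. After 10 min compound preincubation, NADPH regeneration ran the reaction 60 min at room temperature. Luciferin was read by luminescence, normalized to 57 uM furafylline.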

The nature of experiment [4]: NFAT Signaling Pathway (AID 444; active = well fitted curve in either direction with a large enough effect, not every such curve was filed as active;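 also: carbachol stimulus at about its EC50 of 1 µM final; % is scaled to controls: 0 for no effect and ±100 for the full control effect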). Particulars: Jurkat NFAT-bla M1, carbachol, beta-lactamase ratio, 5 h; at 7.69 µM (top of the series) unless noted. The method, boiled down: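 Jurkat cells with NFAT-driven β-lactamase reporter and co-expressed M1 receptor, stimulated with carbachol (final 1 uM, ~EC50), compound titration, 5 h at 37 °C. CCF4 loaded 1 h at RT; 460/530 nm ratio gave %activity and AC50.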

Experiment [5] can be described thus: Stat Signaling Pathway (AID 446; active = well fitted curve in either direction with a large enough effect, not every such curve was filed as active;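 also: ME-180 cervical cancer cells given 40 pM IL-6 alongside compound; SIE-controlled beta-lactamase reporter measured as 460/530 nm FRET emission ratio; % is scaled to controls: 0 for no effect and ±100 for the full control effect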). To be noted: ME-180 SIE beta-lactamase reporter, IL-6 stimulated, 5 h; at 7.69 µM (top of the series) unless noted. Put shortly: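 Screening format detects activators and inhibitors alike: ME-180 SIE-bla cells stimulated at 40 pM IL-6 for 5 hrs with compound, then dual-emission beta-lactamase read at 405 nm excitation.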
Experiment [6] has as its target Glucocorticoid receptor (Homo sapiens) (UniProt P04150). Put plainly: GR-GFP Redistribution (AID 450;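 active = compounds whose dose series gives a full or clear partial fitted curve of increased nuclear translocation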; also: potency is read from the fitted curve at half-maximal effect). To be noted: U2OS GR-GFP nuclear translocation, laser cytometry, 2 h.
Experiment [7] shares this target. Put plainly: GR-EFC Redistribution (AID 451; calls by dose curve; also: potency is read from the fitted curve at half-maximal effect). To be noted: CHO-K1 GR-EFC translocation, beta-gal luminescence, 2 h. The method, boiled down: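 CHO-K1 cells expressing nuclear EA and GR-ED fragments of b-gal; compounds titrated up to 46 uM final, 2 h at 37 C. GR nuclear translocation read as complemented b-gal luminescence after 1 h RT detection.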
Experiment [8] deals with Mitogen-activated protein kinase 10 (Mus musculus) (UniProt Q61831). Put plainly: JNK3 AlphaScreen Assay (AID 530; active = well fitted curve in either direction with a large enough effect, not every such curve was filed as active;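 also: kinase came from lysate of stimulated human HepG2 cells; signal reports phosphorylation of biotinylated GST-cJun 1-79 at Ser73 with 10 µM ATP; % is scaled to controls: 0 for no effect and ±100 for the full control effect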). Particulars: JNK3 lysate, c-Jun phosphorylation; series mostly up to 57.1 µM. Put shortly:
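qHTS format: compounds tested as titrations against IL-1beta/TNF-alpha-activated HepG2 lysate JNK3 with biotin-GST-cJun substrate and 10 uM ATP at room temperature. Loss of anti-phospho-cJun AlphaScreen signal indicates inhibition.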
A general note: In Alpha technology, singlet oxygen from a donor bead excites a nearby acceptor bead.

Experiment [9] addresses 3',5'-cyclic-AMP phosphodiesterase 4B (Homo sapiens) (UniProt Q07343). Put plainly: qHTS Assay for Inhibitors of PDE-IV (AID 607; active = well fitted activation curve with a large enough effect in the main read-out, with a control signal flat, not every such curve was filed as active; also: % of control where 0% means no effect). To be noted: HEK293 ACTOne CNG channel cells, membrane potential fluorescence; series mostly up to 22.9 µM. The method, boiled down: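 The readout is membrane depolarisation from a cAMP-sensing CNG channel, detected with a potential dye at ex 535/em 590. Cells were HEK293-derived (endogenous PDE-IV) at 1000 cells/well, titrated up to 22.9 uM final.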
Background: qHTS replaces the single test concentration by a dilution series.

In experiment [10] the target is Cytochrome P450 3A4 (Homo sapiens) (UniProt P08684). Put plainly: qHTS Assay for Inhibitors and Substrates of Cytochrome P450 3A4 (AID 884). Also: potency is read from the fitted curve at half-maximal effect; nearly all actives have a fitted effect of over 50% in size. Particulars: recombinant CYP3A4, Luciferin-PPXE luminescence; series mostly up to 57.1 µM. The method, boiled down: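 20 nM human CYP3A4 with 25 uM Luciferin-PPXE (at KM) in 200 mM KPO4, preincubated 10 min with compound; NADPH regeneration started a 60 min RT reaction. Luciferin detected by luminescence, normalized to 57 uM ketoconazole as full inhibition.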
Chain of Cytochrome P450 3A4 (Homo sapiens) (P08684 whole entry, looked up): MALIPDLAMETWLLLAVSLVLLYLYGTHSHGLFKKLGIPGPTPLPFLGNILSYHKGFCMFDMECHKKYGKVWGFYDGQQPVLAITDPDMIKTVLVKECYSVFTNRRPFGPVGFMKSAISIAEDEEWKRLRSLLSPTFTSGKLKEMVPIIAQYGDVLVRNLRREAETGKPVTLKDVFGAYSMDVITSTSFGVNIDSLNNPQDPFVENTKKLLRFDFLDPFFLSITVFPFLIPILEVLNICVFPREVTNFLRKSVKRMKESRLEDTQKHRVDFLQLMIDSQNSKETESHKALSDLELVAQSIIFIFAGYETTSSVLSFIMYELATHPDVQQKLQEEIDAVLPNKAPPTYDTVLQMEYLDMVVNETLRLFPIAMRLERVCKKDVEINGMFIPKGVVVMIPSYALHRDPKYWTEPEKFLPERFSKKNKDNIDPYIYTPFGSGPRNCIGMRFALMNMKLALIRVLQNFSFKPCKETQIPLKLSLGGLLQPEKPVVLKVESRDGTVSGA

Experiment [11] shares this target. Put plainly: qHTS Assay for Activators of Cytochrome P450 3A4 (AID 885). Also: nearly all actives have a fitted effect of over 65% in size. To be noted: recombinant CYP3A4, Luciferin-PPXE luminescence, 60 min; series mostly up to 57.1 µM. Put shortly: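 Steps: enzyme/substrate mix dispensed; compound added, 10 min RT; NADPH regeneration solution added, 60 min RT; luciferin detection buffer stops reaction; 20 min later luminescence measured.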

Experiment [12] in a line: Confirmation and Secondary Assay for Modulators of Hemoglobin Beta Chain Splicing at IVS2 654 locus (AID 910).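 Also: HeLa cells stably carrying EGFP split by mutant beta-globin IVS2-654 intron; % of control where 0% means no effect.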 Particulars: HeLa EGFP-654 splicing reporter, GFP fluorescence, 48 h; series mostly up to 38.3 µM. Put shortly:
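HeLa cells stably expressing EGFP interrupted by β-globin IVS2-654 intron, seeded overnight in Opti-MEM/2% FCS, then treated 2 days at 37 °C. Restored splicing read as total peak GFP intensity per well by laser scanning cytometry (488 nm excitation, 500–520 nm emission); 500 nM antisense PNA as control.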

Experiment [13] can be described thus: Confirmation and Secondary Assay for Modulators of Hemoglobin Beta Chain Splicing at IVS2 705 locus (AID 930).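 Also: HeLa cells stably expressing the EGFP-705 splicing reporter; GFP fluorescence per well restored by corrected splicing of the IVS2-705 intron in EGFP; % of control where 0% means no effect.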 To be noted: HeLa EGFP-705 splicing reporter, GFP fluorescence, 48 h; series mostly up to 38.3 µM. Put shortly:
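First, HeLa EGFP-705 cells are seeded at 500/well in Optimem with 2% FCS and left overnight. Next, compound or DMSO is added for 2 days. Finally wells are laser-scanned and total peak GFP intensity scored.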

A short description of experiment [14]: qHTS Assay for Lipid Storage Modulators (AID 1519; calls by dose curve). Particulars: Drosophila S3 cells, BODIPY lipid droplet/cell ratio, laser cytometry, cells loaded with oleic acid; for activity change, negative = inhibition: at 57.5 µM (top of the series). Put shortly:
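Cells seeded at 5,000 per well were treated with compounds over a concentration series and loaded with oleic acid (400 uM, as added). Lipid droplet fluorescence (488 nm excitation, 500-530 nm channel) was read by laser-scanning cytometry and normalized to 20 uM Triacsin C.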

Experiment [15] has as its target Ubiquitin carboxyl-terminal hydrolase 1 (Homo sapiens) (UniProt O94782). Put plainly: Inhibitors of USP1/UAF1: Pilot qHTS (AID 504865).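 Also: rhodamine fluorescence freed from ubiquitin-rhodamine substrate followed over time; top concentration of the series differs between compounds; % is scaled to controls: 0 for no effect and ±100 for the full control effect; nearly all actives have a fitted effect of over 35% in size.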 Particulars: purified USP1/UAF1, Ub-rhodamine cleavage fluorescence; series mostly up to 54.9 µM. Put shortly:
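In 50mM HEPES pH 7.8 containing 0.5mM EDTA, 1mM TCEP, 0.1 mg/ml BSA and 0.01% Tween-20, 1nM USP1/UAF1 is exposed to compound for 15 min, then Ub-Rho (150nM final) is added and fluorescence is read over time.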

For experiment [16], the target named is Cytochrome P450 2C19 (Homo sapiens) (UniProt P33261). Kind of experiment: qHTS Assay for Inhibitors and Substrates of Cytochrome P450 2C19 (AID 899). Also: potency is read from the fitted curve at half-maximal effect; nearly all actives have a fitted effect of over 60% in size. Particulars: recombinant CYP2C19, luciferin-H EGE luminescence; series mostly up to 57.1 µM. Put shortly:
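Luminescent read-out of luciferin formed from Luciferin-H EGE (10uM, equal to KM). Enzyme 5nM in 50mM KPO4; compound added, 10 min at 37C, then NADPH regenerating system for 60 min at 37C. Full inhibition defined by 57uM ketoconazole.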

[17] abbreviates: measured here: cell count channel max response.
Setting [18] is: measured here: lipid channel max response.

Chain of Cytochrome P450 1A2 (Homo sapiens) (P05177 whole entry, looked up): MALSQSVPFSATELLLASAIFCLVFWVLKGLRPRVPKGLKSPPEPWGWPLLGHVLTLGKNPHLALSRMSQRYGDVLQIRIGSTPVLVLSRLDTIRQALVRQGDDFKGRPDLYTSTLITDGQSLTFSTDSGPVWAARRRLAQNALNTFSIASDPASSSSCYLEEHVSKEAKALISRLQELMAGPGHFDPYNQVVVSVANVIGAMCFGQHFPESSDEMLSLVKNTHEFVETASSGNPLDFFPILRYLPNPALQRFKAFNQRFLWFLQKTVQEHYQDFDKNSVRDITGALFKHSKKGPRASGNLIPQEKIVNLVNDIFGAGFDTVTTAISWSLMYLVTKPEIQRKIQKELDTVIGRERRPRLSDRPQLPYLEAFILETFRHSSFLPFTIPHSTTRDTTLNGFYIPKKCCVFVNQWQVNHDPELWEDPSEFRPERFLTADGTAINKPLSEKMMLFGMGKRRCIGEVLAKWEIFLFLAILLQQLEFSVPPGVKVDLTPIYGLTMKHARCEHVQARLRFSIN
Chain of Glucocorticoid receptor (Homo sapiens) (P04150 whole entry, looked up, the tested form may be a part): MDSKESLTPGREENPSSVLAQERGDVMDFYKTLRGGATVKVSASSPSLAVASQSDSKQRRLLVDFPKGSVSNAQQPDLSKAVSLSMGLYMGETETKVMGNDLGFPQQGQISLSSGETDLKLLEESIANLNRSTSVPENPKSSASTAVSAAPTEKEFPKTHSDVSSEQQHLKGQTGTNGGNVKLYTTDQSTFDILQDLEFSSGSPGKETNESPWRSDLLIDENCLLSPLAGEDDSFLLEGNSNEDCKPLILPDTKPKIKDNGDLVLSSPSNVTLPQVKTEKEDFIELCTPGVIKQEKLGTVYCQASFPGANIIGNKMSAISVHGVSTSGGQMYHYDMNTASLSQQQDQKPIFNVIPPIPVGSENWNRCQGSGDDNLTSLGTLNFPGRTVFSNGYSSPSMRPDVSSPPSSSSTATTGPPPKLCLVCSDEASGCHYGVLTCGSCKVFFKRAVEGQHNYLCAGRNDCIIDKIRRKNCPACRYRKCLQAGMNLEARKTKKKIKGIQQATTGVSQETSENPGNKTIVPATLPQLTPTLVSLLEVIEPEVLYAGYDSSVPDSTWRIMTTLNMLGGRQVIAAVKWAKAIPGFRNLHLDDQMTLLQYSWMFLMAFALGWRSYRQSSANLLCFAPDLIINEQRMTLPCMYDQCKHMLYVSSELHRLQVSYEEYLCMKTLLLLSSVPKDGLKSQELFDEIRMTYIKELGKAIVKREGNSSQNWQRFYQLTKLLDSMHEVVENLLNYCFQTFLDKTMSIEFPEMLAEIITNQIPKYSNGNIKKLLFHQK
Chain of Ubiquitin carboxyl-terminal hydrolase 1 (Homo sapiens) (O94782 whole entry, looked up): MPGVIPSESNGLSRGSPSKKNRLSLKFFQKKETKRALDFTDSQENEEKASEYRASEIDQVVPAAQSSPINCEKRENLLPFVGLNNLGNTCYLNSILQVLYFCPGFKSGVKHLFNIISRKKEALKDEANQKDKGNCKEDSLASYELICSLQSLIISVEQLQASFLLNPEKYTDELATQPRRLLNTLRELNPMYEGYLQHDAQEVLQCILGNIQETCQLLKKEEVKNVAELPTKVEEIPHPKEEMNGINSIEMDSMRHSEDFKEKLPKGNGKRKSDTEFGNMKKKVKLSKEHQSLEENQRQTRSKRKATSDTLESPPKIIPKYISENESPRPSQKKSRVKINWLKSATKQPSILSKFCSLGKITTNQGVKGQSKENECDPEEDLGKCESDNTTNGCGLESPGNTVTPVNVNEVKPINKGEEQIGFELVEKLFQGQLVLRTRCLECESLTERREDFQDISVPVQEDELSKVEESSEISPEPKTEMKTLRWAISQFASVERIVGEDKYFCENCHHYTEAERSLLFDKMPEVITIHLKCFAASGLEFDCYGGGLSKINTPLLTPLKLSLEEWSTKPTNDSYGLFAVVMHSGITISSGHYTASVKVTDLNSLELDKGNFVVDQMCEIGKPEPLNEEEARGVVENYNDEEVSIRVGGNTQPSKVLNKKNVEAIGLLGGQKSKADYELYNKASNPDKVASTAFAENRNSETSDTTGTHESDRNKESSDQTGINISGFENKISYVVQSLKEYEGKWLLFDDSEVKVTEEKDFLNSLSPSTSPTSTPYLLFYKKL
Chain of 3',5'-cyclic-AMP phosphodiesterase 4B (Homo sapiens) (Q07343 whole entry, looked up): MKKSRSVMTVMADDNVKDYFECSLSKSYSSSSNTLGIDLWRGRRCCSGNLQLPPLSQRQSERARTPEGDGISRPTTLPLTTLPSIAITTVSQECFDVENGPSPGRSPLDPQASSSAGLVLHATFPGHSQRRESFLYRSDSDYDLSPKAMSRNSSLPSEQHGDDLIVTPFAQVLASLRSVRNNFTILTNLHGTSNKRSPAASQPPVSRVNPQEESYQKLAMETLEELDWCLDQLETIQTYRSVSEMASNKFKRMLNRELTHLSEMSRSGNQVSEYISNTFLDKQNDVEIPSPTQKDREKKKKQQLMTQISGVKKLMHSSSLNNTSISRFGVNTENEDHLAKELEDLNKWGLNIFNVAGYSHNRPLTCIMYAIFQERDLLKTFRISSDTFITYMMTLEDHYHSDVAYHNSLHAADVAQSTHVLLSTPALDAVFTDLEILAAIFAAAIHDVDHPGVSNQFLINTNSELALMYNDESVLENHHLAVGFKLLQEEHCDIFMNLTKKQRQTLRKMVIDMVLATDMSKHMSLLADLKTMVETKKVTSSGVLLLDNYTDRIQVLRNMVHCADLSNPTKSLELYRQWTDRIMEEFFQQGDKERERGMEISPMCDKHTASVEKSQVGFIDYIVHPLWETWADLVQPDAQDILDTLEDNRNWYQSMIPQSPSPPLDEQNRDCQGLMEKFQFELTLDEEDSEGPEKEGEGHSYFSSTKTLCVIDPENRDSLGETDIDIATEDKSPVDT
Chain of Lysosomal acid glucosylceramidase (Homo sapiens) (P04062 whole entry, looked up): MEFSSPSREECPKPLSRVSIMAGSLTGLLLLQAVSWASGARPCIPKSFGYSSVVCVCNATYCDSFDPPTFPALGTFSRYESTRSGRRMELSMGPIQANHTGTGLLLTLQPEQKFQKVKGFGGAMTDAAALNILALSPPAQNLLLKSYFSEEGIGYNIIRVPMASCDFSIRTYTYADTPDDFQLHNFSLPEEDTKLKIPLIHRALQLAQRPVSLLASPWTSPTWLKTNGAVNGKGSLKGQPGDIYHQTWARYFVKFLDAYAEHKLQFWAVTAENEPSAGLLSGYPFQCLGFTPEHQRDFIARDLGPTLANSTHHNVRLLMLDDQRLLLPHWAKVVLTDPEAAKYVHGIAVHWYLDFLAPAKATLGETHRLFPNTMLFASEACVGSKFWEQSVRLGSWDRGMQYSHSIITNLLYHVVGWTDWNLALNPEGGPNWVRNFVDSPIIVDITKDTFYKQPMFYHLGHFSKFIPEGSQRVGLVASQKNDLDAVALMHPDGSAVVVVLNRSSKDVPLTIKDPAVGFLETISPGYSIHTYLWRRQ
Chain of Cytochrome P450 2C19 (Homo sapiens) (P33261 whole entry, looked up): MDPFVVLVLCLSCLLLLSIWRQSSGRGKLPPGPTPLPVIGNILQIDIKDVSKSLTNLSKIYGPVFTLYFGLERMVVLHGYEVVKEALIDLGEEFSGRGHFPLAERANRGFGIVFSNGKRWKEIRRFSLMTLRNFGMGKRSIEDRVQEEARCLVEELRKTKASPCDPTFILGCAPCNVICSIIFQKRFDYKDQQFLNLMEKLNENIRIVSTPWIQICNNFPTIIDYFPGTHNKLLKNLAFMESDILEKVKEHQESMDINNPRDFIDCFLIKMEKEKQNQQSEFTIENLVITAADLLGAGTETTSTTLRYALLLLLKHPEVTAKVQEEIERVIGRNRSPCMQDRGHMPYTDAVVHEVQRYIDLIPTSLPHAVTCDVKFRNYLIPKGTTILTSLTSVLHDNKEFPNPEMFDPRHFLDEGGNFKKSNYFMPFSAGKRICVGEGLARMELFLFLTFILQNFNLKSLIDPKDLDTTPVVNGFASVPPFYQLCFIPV

In the case of `COc1ccc2[nH]cc(CCNc3ncnc4ccc(-c5ccccc5CN(C)C)cc34)c2c1`, the Potency in experiment [1] was > 11.4 µM (inactive); in experiment [3], 31.6 µM (active); in experiment [6], > 46 µM (inactive); in [7], > 46 µM (inactive); in experiment [10], 1.58 µM (active). The activity change, negative = inhibition in experiment [2] is -1.42% (inactive); in experiment [4], -18.9% (inactive); in experiment [14], 7.35% (inactive). The activity, negative = inhibition in experiment [5] was 0.00328% (inactive). In addition, the Potency result in experiment [8], in [9], in [11], in experiment [12] and in experiment [15] was “inactive” in each case. Also, the compound was classed as inactive in [13]. Also, the max response in experiment [14] (setting [17]) was -2.58%; in experiment [14] (setting [18]), 5.15%.

Take `COc1ccc2[nH]cc(CCNc3cc(-c4ccoc4)ncn3)c2c1`: the Potency in experiment [1] is > 11.4 µM (inactive); in experiment [3] it was 0.631 µM (active); in [6], > 46 µM (inactive); in experiment [7], > 46 µM (inactive); in experiment [16] it was 5.01 µM (active). In addition, the activity change, negative = inhibition was -5.94% (inactive) in experiment [2], 2.58% (inactive) in experiment [4] and 11% (inactive) in experiment [14]. Also, the activity, negative = inhibition in experiment [5] is 2.87% (inactive). In addition, the Potency entry in experiment [8], in experiment [9], in experiment [11], in experiment [12] and in experiment [15] was “inactive” each time. Besides, the compound was classed as inactive in experiment [13]. Besides, the values for the max response in experiment [14] (setting [17]) and in experiment [14] (setting [18]) were 6.67% and 17.6%, respectively.

Take `CS(=O)(=O)Nc1cccc(-c2nc(N3CCOCC3)c3ccccc3n2)c1`: the Potency was > 11.4 µM (inactive) in experiment [1]; 5.01 µM (active) in experiment [3]; > 46 µM (inactive) in experiment [6]; > 46 µM (inactive) in experiment [7]; 1.58 µM (active) in experiment [10]. The results for the activity change, negative = inhibition in experiment [2], in experiment [4] and in experiment [14] were -11.2% (inactive), 27.4% (inactive) and 2.88% (inactive), respectively. Further, the activity, negative = inhibition in [5] is -10.3% (inactive). For the same compound, the Potency result in [8], in experiment [11], in experiment [12] and in [15] was “inactive” throughout. The outcome in [13] was inactive. Further, the max response is -24.3% in experiment [14] (setting [17]) and -22% in experiment [14] (setting [18]).

Take `Cc1cccc(CNc2nc(-c3ccoc3)nc3ccccc23)c1`: the Potency in experiment [1] is > 11.4 µM (inactive); in experiment [3], 1.26 µM (active); in [6] it was > 46 µM (inactive); in experiment [7], > 46 µM (inactive); in experiment [10], 6.31 µM (active); in experiment [16] it was 7.94 µM (active). Besides, the activity change, negative = inhibition was -0.544% (inactive) in experiment [2], -3.51% (inactive) in experiment [4] and 11.1% (inactive) in [14]. Besides, in experiment [5], the activity, negative = inhibition is -10.1% (inactive). Moreover, the Potency result in experiment [8], in experiment [11] and in experiment [12] was “inactive” throughout. The compound was classed as inactive in experiment [13]. The results for the max response in experiment [14] (setting [17]) and in [14] (setting [18]) were -24.1% and -2.26%, respectively.

For `N#Cc1cccc(-c2nc(Nc3ccncc3)c3ccccc3n2)c1`, the Potency in experiment [1] was 2.09 µM (active); in experiment [3], 0.631 µM (active); in experiment [6] it was > 46 µM (inactive); in experiment [7] it was > 46 µM (inactive). Also, the values for the activity change, negative = inhibition in experiment [2], in experiment [4] and in experiment [14] were -0.676% (inactive), -19.2% (inactive) and 5.79% (inactive), respectively. In experiment [5], the activity, negative = inhibition is 8.07% (inactive). The Potency result in experiment [8], in experiment [9], in experiment [11] and in [12] was “inactive” each time. For the same compound, the result in experiment [13] was inactive. For the same compound, the values for the max response in experiment [14] (setting [17]) and in experiment [14] (setting [18]) were 4.98% and 11.4%, respectively.

For the origin of these results see PubChem BioAssay (NCATS).
